According to paper PMC7862700, “An all-to-all approach to the identification of sequence-specific readers for epigenetic DNA modifications on cytosine”:

Tests used:
Test in all cases: DAPPL (digital affinity profiling via proximity ligation, sequencing); 10 mM Tris-HCl pH 7.5, 50 mM NaCl, 1 mM DTT, 4% glycerol, room temperature, 30 min; GST-TFs on glutathione beads, 16-mer random dsDNA library, 0.1% formaldehyde crosslink after washing; high values mean tight binding
FEV = target: T1, FEV (Homo sapiens, UniProt Q99581 1-238); settings: protein: recombinant; tags: N-terminal GST; dsDNA, one strand shown
T1 sequence: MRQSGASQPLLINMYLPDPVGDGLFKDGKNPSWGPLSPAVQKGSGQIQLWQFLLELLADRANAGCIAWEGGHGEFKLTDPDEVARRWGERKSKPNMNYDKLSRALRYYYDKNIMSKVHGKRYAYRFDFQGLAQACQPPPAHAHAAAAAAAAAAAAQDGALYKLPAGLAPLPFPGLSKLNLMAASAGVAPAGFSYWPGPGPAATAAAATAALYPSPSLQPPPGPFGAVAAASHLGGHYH
How it was run: (§1)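 Beads coated with glutathione captured GST-fused human transcription factors that had been expressed in yeast, and the factors were then given DNA barcodes and pooled with a tag-only sample. The pools were incubated with 200 nmole of a random double-stranded 16-mer DNA library in Tris/NaCl/DTT/glycerol buffer for 30 min at room temperature, washed, crosslinked with 0.1% formaldehyde and proximity-ligated with BsaI/T4 ligase at 37 °C for 1 h. PCR amplification and Illumina NextSeq500 sequencing came last. Binding signal is each hexamer's read frequency for a factor divided by its frequency for the tag-only sample.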

ETV5 = ETV5 (Homo sapiens, UniProt P41161 1-510); settings: protein: recombinant; tags: N-terminal GST; dsDNA, one strand shown
How it was run: as §1

HSF1 = HSF1 (Homo sapiens, UniProt Q00613 1-529); settings: protein: recombinant; tags: N-terminal GST; chain copies: 3; dsDNA, one strand shown
How it was run: as §1

SPIC = target: T2, SPIC (Homo sapiens, UniProt Q8N5J4 1-248); settings: protein: recombinant; tags: N-terminal GST; dsDNA, one strand shown
T2 sequence: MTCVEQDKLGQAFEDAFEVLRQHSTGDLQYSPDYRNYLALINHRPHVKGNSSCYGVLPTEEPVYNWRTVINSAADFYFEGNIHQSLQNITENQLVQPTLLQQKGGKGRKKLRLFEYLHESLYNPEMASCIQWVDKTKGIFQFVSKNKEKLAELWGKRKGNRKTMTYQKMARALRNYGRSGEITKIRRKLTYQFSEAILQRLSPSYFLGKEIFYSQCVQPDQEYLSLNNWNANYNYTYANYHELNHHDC
How it was run: as §1

ELF4 = ELF4 (Homo sapiens, UniProt Q99607 1-663); settings: protein: recombinant; tags: N-terminal GST; dsDNA, one strand shown
How it was run: as §1

ELK4 = target: T3, ELK4 (Homo sapiens, UniProt P28324-2 1-405); settings: protein: recombinant; tags: N-terminal GST; dsDNA, one strand shown
T3 sequence: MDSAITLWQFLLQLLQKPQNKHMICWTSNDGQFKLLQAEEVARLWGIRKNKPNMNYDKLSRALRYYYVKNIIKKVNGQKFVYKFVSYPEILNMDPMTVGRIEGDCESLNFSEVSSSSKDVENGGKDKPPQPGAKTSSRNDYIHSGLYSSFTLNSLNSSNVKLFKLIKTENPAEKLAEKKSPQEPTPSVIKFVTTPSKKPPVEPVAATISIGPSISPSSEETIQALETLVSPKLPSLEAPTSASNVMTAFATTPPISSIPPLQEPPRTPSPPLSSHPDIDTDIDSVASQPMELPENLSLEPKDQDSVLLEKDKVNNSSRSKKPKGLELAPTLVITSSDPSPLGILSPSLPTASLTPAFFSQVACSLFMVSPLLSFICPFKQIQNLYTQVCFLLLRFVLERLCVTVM
How it was run: as §1

ETV2 = target: T4, ETV2 (Homo sapiens, UniProt O00321 1-342); settings: protein: recombinant; tags: N-terminal GST; dsDNA, one strand shown
T4 sequence: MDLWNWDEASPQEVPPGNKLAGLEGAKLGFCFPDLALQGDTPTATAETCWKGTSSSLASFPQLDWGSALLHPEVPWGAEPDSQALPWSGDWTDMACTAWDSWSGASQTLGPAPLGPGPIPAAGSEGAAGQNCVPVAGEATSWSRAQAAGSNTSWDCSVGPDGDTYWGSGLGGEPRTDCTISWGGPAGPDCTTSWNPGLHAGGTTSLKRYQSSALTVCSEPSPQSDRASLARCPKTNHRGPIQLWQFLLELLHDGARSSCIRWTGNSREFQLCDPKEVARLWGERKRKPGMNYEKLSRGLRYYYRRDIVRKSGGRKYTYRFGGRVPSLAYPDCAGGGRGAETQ
How it was run: as §1

ELF3 = target: T5, ELF3 (Homo sapiens, UniProt P78545 1-371); settings: protein: recombinant; tags: N-terminal GST; dsDNA, one strand shown
T5 sequence: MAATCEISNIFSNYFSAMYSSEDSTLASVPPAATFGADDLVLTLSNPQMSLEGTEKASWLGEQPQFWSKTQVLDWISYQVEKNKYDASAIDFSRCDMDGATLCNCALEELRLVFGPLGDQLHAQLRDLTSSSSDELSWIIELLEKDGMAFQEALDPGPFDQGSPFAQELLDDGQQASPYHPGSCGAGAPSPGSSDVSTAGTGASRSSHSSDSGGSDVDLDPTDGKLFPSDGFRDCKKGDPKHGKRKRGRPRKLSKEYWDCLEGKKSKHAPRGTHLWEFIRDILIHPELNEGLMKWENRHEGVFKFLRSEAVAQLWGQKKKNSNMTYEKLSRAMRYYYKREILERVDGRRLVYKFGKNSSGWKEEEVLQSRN
How it was run: as §1

CRX = CRX (Homo sapiens, UniProt O43186 1-299); settings: protein: recombinant; tags: N-terminal GST; dsDNA, one strand shown
How it was run: as §1

ETV1 = ETV1 (Homo sapiens, UniProt P50549 1-477); settings: protein: recombinant; tags: N-terminal GST; dsDNA, one strand shown
How it was run: as §1

Sequence of CRX (O43186 whole entry): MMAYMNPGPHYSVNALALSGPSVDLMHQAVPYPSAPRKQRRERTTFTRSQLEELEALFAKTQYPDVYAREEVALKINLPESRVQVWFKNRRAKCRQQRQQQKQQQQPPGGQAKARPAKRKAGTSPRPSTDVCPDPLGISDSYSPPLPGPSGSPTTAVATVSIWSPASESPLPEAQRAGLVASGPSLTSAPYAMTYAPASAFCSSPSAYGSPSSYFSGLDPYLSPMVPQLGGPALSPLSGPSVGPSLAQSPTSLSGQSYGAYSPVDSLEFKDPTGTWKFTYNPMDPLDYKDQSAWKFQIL
Sequence of ETV5 (P41161 whole entry): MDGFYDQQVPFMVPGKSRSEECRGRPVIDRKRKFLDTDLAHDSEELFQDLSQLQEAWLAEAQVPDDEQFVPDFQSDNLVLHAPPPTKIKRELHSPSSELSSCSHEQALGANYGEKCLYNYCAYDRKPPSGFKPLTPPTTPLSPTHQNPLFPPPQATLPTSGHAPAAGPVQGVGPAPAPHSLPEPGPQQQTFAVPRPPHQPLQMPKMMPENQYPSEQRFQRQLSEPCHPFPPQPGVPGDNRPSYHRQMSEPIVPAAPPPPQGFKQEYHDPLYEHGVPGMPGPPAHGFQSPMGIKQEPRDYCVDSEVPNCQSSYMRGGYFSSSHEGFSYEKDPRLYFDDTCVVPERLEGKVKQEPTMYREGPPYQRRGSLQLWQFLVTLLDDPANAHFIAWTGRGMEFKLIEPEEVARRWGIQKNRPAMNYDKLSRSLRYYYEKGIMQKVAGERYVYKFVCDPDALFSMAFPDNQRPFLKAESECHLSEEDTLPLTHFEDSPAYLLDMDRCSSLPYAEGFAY
Sequence of ETV1 (P50549 whole entry): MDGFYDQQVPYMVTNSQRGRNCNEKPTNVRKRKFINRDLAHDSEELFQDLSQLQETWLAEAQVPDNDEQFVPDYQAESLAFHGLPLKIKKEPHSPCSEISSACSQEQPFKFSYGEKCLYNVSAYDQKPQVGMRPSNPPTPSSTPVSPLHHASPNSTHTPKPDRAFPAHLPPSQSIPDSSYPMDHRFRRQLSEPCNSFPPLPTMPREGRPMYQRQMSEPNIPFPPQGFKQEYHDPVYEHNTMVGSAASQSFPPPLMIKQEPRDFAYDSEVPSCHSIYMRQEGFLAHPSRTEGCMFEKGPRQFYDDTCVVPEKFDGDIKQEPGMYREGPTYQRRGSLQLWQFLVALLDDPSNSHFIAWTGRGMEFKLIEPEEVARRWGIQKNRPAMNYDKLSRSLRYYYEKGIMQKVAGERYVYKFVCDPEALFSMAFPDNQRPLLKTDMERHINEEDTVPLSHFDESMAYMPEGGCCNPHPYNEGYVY
Sequence of ELF4 (Q99607 whole entry): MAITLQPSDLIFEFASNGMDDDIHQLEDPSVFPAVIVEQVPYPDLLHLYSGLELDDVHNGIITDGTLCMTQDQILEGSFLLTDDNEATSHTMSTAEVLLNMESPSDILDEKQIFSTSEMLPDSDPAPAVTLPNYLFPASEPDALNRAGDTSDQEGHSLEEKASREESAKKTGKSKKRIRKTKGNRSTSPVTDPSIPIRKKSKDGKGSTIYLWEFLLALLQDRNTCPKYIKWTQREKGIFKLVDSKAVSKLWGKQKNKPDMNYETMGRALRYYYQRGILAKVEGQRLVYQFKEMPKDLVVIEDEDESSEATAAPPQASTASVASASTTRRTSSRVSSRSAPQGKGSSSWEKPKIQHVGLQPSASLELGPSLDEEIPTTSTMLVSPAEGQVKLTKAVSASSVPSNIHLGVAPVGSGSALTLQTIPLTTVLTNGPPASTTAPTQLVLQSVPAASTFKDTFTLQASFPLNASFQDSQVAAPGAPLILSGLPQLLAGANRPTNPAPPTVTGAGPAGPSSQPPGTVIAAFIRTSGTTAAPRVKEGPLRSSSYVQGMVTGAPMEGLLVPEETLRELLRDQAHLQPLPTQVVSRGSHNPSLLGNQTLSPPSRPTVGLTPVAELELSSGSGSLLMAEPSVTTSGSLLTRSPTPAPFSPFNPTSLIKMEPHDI
Sequence of HSF1 (Q00613 whole entry): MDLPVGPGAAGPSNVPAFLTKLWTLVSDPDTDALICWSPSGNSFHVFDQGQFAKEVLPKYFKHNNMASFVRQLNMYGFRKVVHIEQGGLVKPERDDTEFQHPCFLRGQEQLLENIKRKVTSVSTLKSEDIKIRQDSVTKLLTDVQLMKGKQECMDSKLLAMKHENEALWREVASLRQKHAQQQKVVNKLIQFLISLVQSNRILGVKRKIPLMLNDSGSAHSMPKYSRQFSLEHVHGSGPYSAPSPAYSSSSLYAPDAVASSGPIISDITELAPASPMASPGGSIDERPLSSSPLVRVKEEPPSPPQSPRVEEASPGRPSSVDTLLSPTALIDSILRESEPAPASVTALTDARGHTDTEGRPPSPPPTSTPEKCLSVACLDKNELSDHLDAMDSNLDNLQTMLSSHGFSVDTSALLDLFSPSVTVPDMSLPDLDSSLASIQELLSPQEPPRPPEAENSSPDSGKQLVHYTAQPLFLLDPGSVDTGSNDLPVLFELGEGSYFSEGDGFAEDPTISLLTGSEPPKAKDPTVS

**Q.** What does the source list for ATTGCC?
**A.** binding signal (FEV): 1.25 fold enrichment (6-mer frequency, TF over GST control); binding signal (ETV5): 1.28 fold enrichment (6-mer frequency, TF over GST control); binding signal (HSF1): 1.09 fold enrichment (6-mer frequency, TF over GST control); binding signal (SPIC): 1.29 fold enrichment (6-mer frequency, TF over GST control); binding signal (ELF4): 1.3 fold enrichment (6-mer frequency, TF over GST control); binding signal (ELK4): 1.14 fold enrichment (6-mer frequency, TF over GST control); binding signal (ETV2): 1.12 fold enrichment (6-mer frequency, TF over GST control); binding signal (ELF3): 1.24 fold enrichment (6-mer frequency, TF over GST control); binding signal (CRX): 1.09 fold enrichment (6-mer frequency, TF over GST control); binding signal (ETV1): 1.2 fold enrichment (6-mer frequency, TF over GST control)
